PubChem BioAssay (NCI)
About 79,000 compounds went through this panel and 15% of them were active in at least one assay; those are over-represented in the sample as a whole. Values without a mark were called inactive. Active and inactive are the calls of the source. No stated cut-off is given here; in the data, active means growth inhibition above about 70%; inactive means the rest.

How the values were obtained:
[1] = NCI Yeast Anticancer Drug Screen. Data for the rad50 strain (AID 155);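 further: 0% = growth of vehicle-only cultures of the same strain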; conditions: S. cerevisiae rad50 strain growth inhibition, stronger effect = higher value
Method in brief: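 Cells are treated with compound, grown, and their growth is then scored against vehicle-only cultures of the same repair-deficient yeast strain.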

[2] = NCI Yeast Anticancer Drug Screen. Data for the mec2-1 strain (AID 157); conditions: S. cerevisiae mec2-1 strain, stronger effect = higher value
Method in brief: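 Growth inhibition is read against vehicle-treated controls after compound exposure of the mec2-1 yeast strain, which is defective in DNA damage repair or cell cycle control.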

[3] = NCI Yeast Anticancer Drug Screen. Data for the sgs1 mgt1 strain (AID 161);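 further: 0% = growth of cultures given vehicle only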; conditions: S. cerevisiae sgs1 mgt1 strain, stronger effect = higher value
Method in brief: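 Growth of a repair-deficient yeast mutant was monitored after compound treatment and expressed as inhibition relative to vehicle-treated cultures.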

[4] = NCI Yeast Anticancer Drug Screen. Data for the cln2 rad14 strain (AID 165);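 further: 0% = growth equal to vehicle treated cultures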; conditions: S. cerevisiae cln2 rad14 strain, stronger effect = higher value
Method in brief: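 Growth inhibition, relative to vehicle-treated controls, is the read-out. The test organism is a yeast strain with defined genetic alterations, cln2 rad14.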

[5] = NCI Yeast Anticancer Drug Screen. Data for the bub3 strain (AID 167); conditions: S. cerevisiae bub3 mutant strain, stronger effect = higher value
Method in brief: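 Part of a panel of yeast mutants defective in DNA damage repair or cell cycle regulation. Each strain is grown with compound, and inhibition is calculated relative to solvent-treated cultures.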

[6] = NCI Yeast Anticancer Drug Screen. Data for the mlh1 rad18 strain (AID 175); conditions: S. cerevisiae mlh1 rad18 strain growth inhibition, stronger effect = higher value
Method in brief: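 Cells of a genetically altered yeast strain, deficient in DNA damage repair, were treated with compound. Their growth was then compared with that of vehicle-treated cultures to give inhibition.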

[7] = at 5.0 µM (retest, dose inferred, filed as 0.5)
[8] = at 50.0 µM (retest, dose inferred, filed as 5.0)

Row | SMILES | growth inhibition [1, 7] | growth inhibition [1, 8] | growth inhibition ([1]; at 50.0 µM) | growth inhibition [2, 7] | growth inhibition [2, 8] | growth inhibition ([2]; at 50.0 µM) | growth inhibition [3, 7] | growth inhibition [3, 8] | growth inhibition ([3]; at 50.0 µM) | growth inhibition [4, 7] | growth inhibition [4, 8] | growth inhibition ([4]; at 50.0 µM) | growth inhibition [5, 7] | growth inhibition [5, 8] | growth inhibition ([5]; at 50.0 µM) | growth inhibition [6, 7] | growth inhibition [6, 8] | growth inhibition ([6]; at 50.0 µM)
1 | S=C(NCc1ccccc1)N/N=C/c1ccccn1 | -22% | 65% | 20.6% | 9% | 57% | 17.4% | -9% | 60% | 49.8% | 23% | 83% (active) | 62% | -22% | 72% (active) | 63.9% | 0% | 51% | 42.7%
2 | O=C(/C=C\c1ccc([N+](=O)[O-])o1)/C=C/c1ccc([N+](=O)[O-])o1 | 36% | 96% (active) | 96.8% (active) | 33% | 98% (active) | 97.1% (active) | 52% | 98% (active) | 95% (active) | 28% | 97% (active) | 92.7% (active) | 38% | 97% (active) | 94.9% (active) | 91% (active) | 96% (active) | 98.2% (active)
3 | C1=CC2OC1c1cc3ccccc3cc12 | 13% | 92% (active) | 87.5% (active) | 11% | 98% (active) | 96.5% (active) | 10% | 98% (active) | 89.9% (active) | 23% | 98% (active) | 95.6% (active) | 6% | 97% (active) | 95% (active) | 34% | 97% (active) | 95.2% (active)
4 | C=CCCCCO/N=C/c1c2c(O)c3c(O)c(C)c4c(c3c1O)C(=O)C(C)(O/C=C/C(OC)C(C)C(OC(C)=O)C(C)C(O)C(C)C(O)C(C)/C=C/C=C(\C)C(=O)N2)O4 (stereo not given) | 44% | 89% (active) | 86.4% (active) | 44% | 91% (active) | 91.8% (active) | 33% | 87% (active) | 66.8% | 67% | 91% (active) | 88.3% (active) | 49% | 93% (active) | 79.9% (active) | 34% | 89% (active) | 85.3% (active)
5 | O=C1/C(=C/c2ccccc2[N+](=O)[O-])COc2ccccc21 | 37% | 94% (active) | -4% | 28% | 96% (active) | 12.7% | 21% | 92% (active) | 13.2% | 28% | 94% (active) | 8.75% | 34% | 98% (active) | 15.1% | 23% | 98% (active) | 8.65%
6 | ClC1(Cl)c2ccccc2-c2ccccc21 | -147% | -36% | 7.55% | -51% | -40% | -4.1% | -59% | -49% | -7.05% | -55% | -54% | 43.4% | -67% | -55% | -21% | -115% | -79% | -2.85%
7 | Clc1ccc(CNc2ccc(Cl)c(Cl)c2)cc1 | 8% | 95% (active) | 97.8% (active) | 36% | 97% (active) | 98.2% (active) | 11% | 97% (active) | 98.2% (active) | -10% | 91% (active) | 97.7% (active) | 2% | 96% (active) | 97.5% (active) | 15% | 95% (active) | 97% (active)
8 | CN(CCO)CCn1cnc2c1c(=O)n(C)c(=O)n2C | -7% | 5% | -36.7% | -8% | 9% | -13.9% | 7% | -2% | 1.65% | -15% | -12% | -21.8% | -4% | 9% | -7.15% | -11% | -1% | -5.9%
9 | Cc1ccc2nc(C[n+]3cccc4ccccc43)ccc2c1 | 96% (active) | 99% (active) | 88.8% (active) | 95% (active) | 100% (active) | 81.1% (active) | 88% (active) | 99% (active) | 99.4% (active) | 92% (active) | 98% (active) | 99% (active) | 96% (active) | 99% (active) | 99.7% (active) | 96% (active) | 99% (active) | 99.5% (active)
10 | Oc1c(Cl)c(Cl)c2ncccc2c1Cl | 14% | 13% | 55.8% | 10% | 13% | -8.8% | 11% | 15% | 49% | 4% | 5% | -26.4% | 5% | 37% | 48.6% | 7% | 12% | 45.5%
